34 compounds from PubChem BioAssay (Tox21) can be followed below.

SMILES strings stand for the structures. Results filed as inconclusive are left out. The source made the active and inactive calls. Unless noted, calls come from the whole dose curve; as a rule, active = well fitted curve in the direction sought with a large enough effect in the repeat runs; inconclusive = weak or mixed curves; inactive = no such curve, though single readings can be large; an effect the other way counts as inactive or inconclusive.

Test [1] addresses Retinoic acid receptor RXR-alpha (Homo sapiens) (UniProt P19793). In words: qHTS assay to identify small molecule agonists of the RXR signaling pathway (AID 1159527; calls by dose curve; note: nearly all actives have a fitted effect of over 35% in size). The note with it: HEK293T RXRa-UAS-bla, beta-lactamase ratio, 16 h; series mostly up to 76.8 µM. The essentials: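 Agonist-mode beta-lactamase reporter assay: HEK 293T RXR-alpha-UAS-bla cells treated 16 hr at 37 C with compounds, 9-cis retinoic acid as positive control. LiveBLAzer FRET substrate, 405 nm excitation, 460/530 nm emission.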
A general note: In qHTS, concentration-response curves come from the screen itself.

Test [2] in a line: qHTS assay to identify small molecule agonists of the RXR signaling pathway - cell viability counter screen (AID 1159529). Note: nearly all actives have a fitted effect of over 50% in size. To be noted: RXR-alpha-bla HEK293T viability, CellTiter-Glo, 16 h; series mostly up to 76.8 µM. In a few lines: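 CellTiter-Glo luminescence gave viability in the wells also read for beta-lactamase. Cells (RXR-alpha-UAS-bla HEK 293T, 2% charcoal-stripped FBS medium) had 5 hr plating, then 16 hr compound exposure at 37 C; tetraoctyl ammonium bromide served as positive control.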

Test [3] can be described thus: qHTS assay to identify small molecule antagonists of the retinoid acid receptor (RAR) signaling pathway - cell viability counter screen (AID 1159551). Note: nearly all actives have a fitted effect of over 35% in size. The note with it: C3RL4 cells viability, ATP luminescence (CellTiter-Glo), 6 h; series mostly up to 92.4 µM. The essentials:
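C3RL4 RARE-luciferase line; cpds + retinol 1 uM final, 6 h, 37 C/5% CO2; CellTiter-Glo ATP luminescence, 30 min RT.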

The nature of test [4]: qHTS assay to identify small molecule antagonists of the retinoic acid receptor (RAR) signaling pathway (AID 1159552; note: nearly all actives have a fitted effect of over 50% in size). To be noted: C3RL4 RARE luciferase reporter, retinol-stimulated, 6 h; series mostly up to 92.4 µM. The essentials:
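Luminescent RARE reporter read-out in C3RL4 cells: 6 hr co-treatment at 37 C of test compounds with retinol at 1 uM final. Cells plated overnight beforehand; luciferase reagent incubated 30 min at room temperature before reading.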

Test [5] in a line: qHTS assay to identify small molecule agonists of the retinoic acid receptor (RAR) signaling pathway (AID 1159553). Note: potency is the fitted concentration of half-maximal effect. To be noted: C3RL4 RARE luciferase reporter, agonist, 6 h; series mostly up to 73.3 µM. The essentials: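 RARE-luc C3RL4 cells; overnight attachment 37 C/5% CO2; compound (DMSO) 6 hr; luciferase reagent, 30 min RT; luminescence read-out.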

Chain of Retinoic acid receptor RXR-alpha (Homo sapiens) (P19793 whole entry, looked up): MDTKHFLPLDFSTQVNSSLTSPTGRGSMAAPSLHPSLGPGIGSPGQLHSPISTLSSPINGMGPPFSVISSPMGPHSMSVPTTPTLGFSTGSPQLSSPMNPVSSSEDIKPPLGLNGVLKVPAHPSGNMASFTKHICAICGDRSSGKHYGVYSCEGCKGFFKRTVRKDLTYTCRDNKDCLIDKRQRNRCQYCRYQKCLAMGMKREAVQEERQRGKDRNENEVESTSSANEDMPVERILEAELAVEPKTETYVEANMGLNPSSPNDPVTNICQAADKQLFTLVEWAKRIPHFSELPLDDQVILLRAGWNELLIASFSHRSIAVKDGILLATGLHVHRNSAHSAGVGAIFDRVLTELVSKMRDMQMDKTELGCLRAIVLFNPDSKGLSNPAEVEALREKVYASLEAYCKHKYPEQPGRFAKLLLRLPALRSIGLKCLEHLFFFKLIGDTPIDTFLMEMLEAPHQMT

For `CC[C@H]1OC(=O)[C@H](C)[C@@H](O[C@H]2C[C@@](C)(OC)[C@@H](O)[C@H](C)O2)[C@H](C)[C@@H](O[C@@H]2O[C@H](C)C[C@H](N(C)C)[C@H]2O)[C@](C)(O)C[C@@H](C)C(=O)[C@H](C)[C@@H](O)[C@]1(C)O`, the Potency entry in test [1], in test [2], in test [3] and in test [4] was “inactive” in each case.
For the compound `CC(=O)NCCO`, the Potency entry in test [1], in test [2], in test [3] and in test [4] was “inactive” each time.
As for `Cc1ccc(Cl)cc1N`, the Potency entry in test [1], in test [2], in test [3], in test [4] and in test [5] was “inactive” throughout.
As for `COc1ccc(C2C(=O)c3ccccc3C2=O)cc1`, the Potency result in test [1], in test [2], in test [3], in test [4] and in test [5] was “inactive” in each case.
In the case of `CCC(CO)(CO)CO`, the Potency entry in test [1], in test [2], in test [3], in test [4] and in test [5] was “inactive” each time.
In the case of `CC1=CC[C@@]23C[C@@H]1C(C)(C)[C@@H]2CC[C@H]3C`, the Potency result in test [1], in test [2], in test [3], in test [4] and in test [5] was “inactive” in each case.
For the compound `CC(C)C1CCC(C(=O)N[C@H](Cc2ccccc2)C(=O)O)CC1` (stereo not given in full), the Potency result in test [1], in test [2], in test [3], in test [4] and in test [5] was “inactive” throughout.
On to `CC(C)N=C=NC(C)C`, for which the Potency result in test [1], in test [2], in test [3], in test [4] and in test [5] was “inactive” throughout.
As to `Cc1ccc(N(CCO)CCO)cc1`, the Potency entry in test [1], in test [2], in test [3], in test [4] and in test [5] was “inactive” in each case.
Take `O=S(=O)(Cl)c1c(Cl)cccc1Cl`: the Potency result in test [1], in test [2], in test [3], in test [4] and in test [5] was “inactive” each time.
Regarding `CC(C)OC(=O)c1ccccc1C(=O)OC(C)C`, the Potency entry in test [1], in test [2], in test [3], in test [4] and in test [5] was “inactive” in each case.
For the compound `C=CC(=O)O`, the Potency result in test [1], in test [2], in test [3], in test [4] and in test [5] was “inactive” in each case.
Consider `O=C(O)CCC(=O)OC[C@@H](NC(=O)C(Cl)Cl)[C@H](O)c1ccc([N+](=O)[O-])cc1`, for which the Potency result in test [1], in test [2], in test [3], in test [4] and in test [5] was “inactive” each time.
Take `CSSc1ccoc1C`: the Potency entry in test [1], in test [2], in test [3] and in test [4] was “inactive” in each case. Also, the Potency in test [5] was 0.0431 µM (active).
Regarding `Nc1ccc(S(=O)(=O)NCc2ccccc2)cc1`, the Potency entry in test [1], in test [2], in test [3], in test [4] and in test [5] was “inactive” throughout.
For `CC(C)(C(=O)c1cccnc1)c1cccnc1`, the Potency result in test [1], in test [2], in test [3], in test [4] and in test [5] was “inactive” each time.
Consider `CC(C)COC(=O)c1ccc(O)cc1`, for which the Potency entry in test [1], in test [2], in test [3] and in test [4] was “inactive” each time.
Regarding `Cc1ccc(S(=O)(=O)NC(=O)NC2CCCCC2)cc1`, the Potency result in test [1], in test [2], in test [3], in test [4] and in test [5] was “inactive” each time.
Consider `COc1cc(NS(=O)(=O)c2ccc(N)cc2)nc(C)n1`, for which the Potency result in test [1], in test [2], in test [3], in test [4] and in test [5] was “inactive” throughout.
As for `O=C1OC(=O)c2c(Br)c(Br)c(Br)c(Br)c21`, the Potency result in test [1], in test [2], in test [3], in test [4] and in test [5] was “inactive” throughout.
With `CCOCCC(=O)OCC`, the Potency entry in test [1], in test [2], in test [3], in test [4] and in test [5] was “inactive” in each case.
In the case of `CC(C(=O)O)c1ccc(C(=O)c2cccs2)cc1` (stereo not given), the Potency result in test [1], in test [2], in test [3], in test [4] and in test [5] was “inactive” throughout.
Consider `COc1ccc(C)cc1`, for which the Potency entry in test [1], in test [2], in test [3], in test [4] and in test [5] was “inactive” in each case.
For the compound `CSCC[C@H](NC(=O)[C@H](Cc1c[nH]c2ccccc12)NC(=O)CCNC(=O)OC(C)(C)C)C(=O)N[C@@H](CC(=O)O)C(=O)N[C@@H](Cc1ccccc1)C(N)=O`, the Potency result in test [1], in test [2], in test [3] and in test [4] was “inactive” throughout.
For the compound `COc1ccc2nc(S(=O)Cc3ncc(C)c(OC)c3C)[nH]c2c1` (stereo not given), the Potency result in test [1], in test [2], in test [3] and in test [4] was “inactive” in each case. In addition, the Potency in test [5] is 67.8 µM (active).
Consider `CC1CCC(C(C)CS)CC1S` (stereo not given), for which the Potency entry in test [1], in test [2], in test [3], in test [4] and in test [5] was “inactive” in each case.
On to `O=C1[C@@H]2[C@H]3CC[C@H](C3)[C@@H]2C(=O)N1CCCCN1CCN(c2ncccn2)CC1`, for which the Potency entry in test [1], in test [2], in test [3], in test [4] and in test [5] was “inactive” each time.
Consider `CN1C(CSCC(F)(F)F)Nc2cc(Cl)c(S(N)(=O)=O)cc2S1(=O)=O` (stereo not given), for which the Potency result in test [1], in test [2], in test [3] and in test [4] was “inactive” each time.
Consider `COc1ccc(N)c([N+](=O)[O-])c1`, for which the Potency result in test [1], in test [2], in test [3], in test [4] and in test [5] was “inactive” throughout.
On to `CCN(CC)c1cccc(O)c1`, for which the Potency result in test [1], in test [2], in test [3], in test [4] and in test [5] was “inactive” each time.
`Nc1ccc(F)cc1`: the Potency entry in test [1], in test [2], in test [3], in test [4] and in test [5] was “inactive” in each case.
As to `CCCCC(CC)COS(=O)(=O)O` (stereo not given), the Potency entry in test [1], in test [2], in test [3], in test [4] and in test [5] was “inactive” throughout.
Turning to `Oc1cccc2[nH]ccc12`, the Potency result in test [1], in test [2], in test [3], in test [4] and in test [5] was “inactive” in each case.
`O=C1OC[C@H](Cc2cccc(O)c2)[C@H]1Cc1cccc(O)c1`: the Potency entry in test [1], in test [2], in test [3], in test [4] and in test [5] was “inactive” throughout.
